The values that follow come from PubChem BioAssay AID488857 (Sanford-Burnham Center for Chemical Genomics, 2010).

Among all 1,400 compounds or so, about 560 (40%) were called active. So high a share suggests a set chosen from earlier hits. Some of the results follow. Values without a mark were called inactive.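 How the source made its calls: active means mean inhibition over duplicate tests at 10 µM above 50%; inactive means the rest.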

The nature of the experiment: ASC/caspase-1 reporter retest in S. cerevisiae at one dose, specificity check for NALP1 project (AID 488857). The settings on record: S. cerevisiae ASC/Caspase-1, beta-galactosidase luminescence, 24 h; at 10 µM; hits give high values.
On to `CC(C)NCCOCCOc1ccc(Cl)cc1Br`, for which the inhibition was 39.3%.

Consider `CC(=O)n1cc(-c2ccncc2)c2ccccc21`, for which the inhibition is 52.4% (active).

As for `CCSc1nnc(NC(=O)c2ccc(C)o2)s1`, the inhibition is 59.5% (active).

Consider `Cc1ccc(C(=O)NCCc2cccc(Cl)c2)cc1[N+](=O)[O-]`, for which the inhibition was 73.5% (active).

In the case of `CCCC(=O)c1ccc(-c2ccccc2)cc1`, the inhibition is 57.2% (active).

For the molecule `O=C(Nc1ccon1)c1cc2ccccc2oc1=O`, the inhibition was 30.9%.

For the molecule `CNc1ccccc(-c2ccc3ccccc3n2)c1=O`, the inhibition is 39.4%.

Regarding `CCOC(=O)c1cnc2ccccc2c1Nc1cc(C(=O)O)ccc1C`, the inhibition is 28.2%.

For `Cc1ccc(S(=O)(=O)N(C(=O)c2ccncc2)c2ccc(OC(=O)c3ccncc3)c3ccccc23)cc1`, the inhibition was 26.1%.

As to `O=C1S/C(=C\c2ccc(N3CCOCC3)o2)C(=O)N1c1ccccc1`, the inhibition is 56.8% (active).

`Cc1cccc(C)c1NC(=O)C(Cl)C(=O)c1ccccc1` (centres undefined): the inhibition is 2.6%.

For the molecule `Cc1ccc(C)c(NC(=O)c2ccc(OC(=O)c3ccco3)cc2)c1`, the inhibition is 35.5%.

On to `CC(C)C(=O)c1cc2c(cc1NC(=O)Nc1cccc3ccccc13)OCCO2`, for which the inhibition is 49.3%.

For `CC(=O)N(C1=C(Cl)C(=O)c2ccccc2C1=O)C1CCCCC1`, the inhibition is 50.3% (active).

With `COc1ccc(CCNC(=O)c2sc3cc(C)ccc3c2Cl)cc1`, the inhibition was 43.6%.

`CSCc1ccc(C(=O)Nc2cc(C)cc(C)c2)cc1`: the inhibition was 82.3% (active).

On to `C/C(=N/Nc1ccc([N+](=O)[O-])cc1)c1ccc(C)cc1C`, for which the inhibition is 50.2% (active).

In the case of `O=C(COC(=O)c1cccs1)Nc1nc(-c2ccccc2)cs1`, the inhibition was 48.2%.

Turning to `OCCN(CCO)c1ncnc2c1oc1ccc(Br)cc12`, the inhibition is 29.6%.

On to `CCOC(=O)c1ccc(N2CCOCC2)c(NC(=O)COCC(=O)O)c1`, for which the inhibition is 9.9%.

`Cc1cc2ncn(/N=C/c3ccc([N+](=O)[O-])s3)c2cc1C`: the inhibition is 67.8% (active).

With `CCOc1ccc(NC(=O)/C=C/c2ccccc2)c([N+](=O)[O-])c1`, the inhibition is 29.2%.

Turning to `C=C(C)COc1ccc2c(CC)cc(=O)oc2c1C`, the inhibition is 61.5% (active).

Take `O=c1cc(CSc2ccc(Cl)cc2)[nH]c2[nH]n(-c3ccccc3)c(=O)c12`: the inhibition was 42.8%.

In the case of `O=S(=O)(CC(CN1CCCCC1)N1CCCCC1)c1ccc2ccccc2c1` (centres undefined), the inhibition was 59.8% (active).

Take `COC(=O)c1cc(OC)c(OC)cc1NC(=S)N1CCN(c2ccccc2)CC1`: the inhibition was 39.1%.

Turning to `O=c1[nH][nH]c(-c2ccccc2O)c1C(C[N+](=O)[O-])c1ccc(Cl)cc1Cl` (centres undefined), the inhibition was 42.1%.

As to `CNC(=S)N/N=C/c1cc(Br)cc(Br)c1O`, the inhibition is 85.5% (active).

As to `CSc1ccc(S(=O)(=O)NCc2ccc(C)cc2)cc1`, the inhibition is 56% (active).

Regarding `NC(=NCCc1ccc(Cl)cc1)NS(=O)(=O)c1ccc(F)cc1`, the inhibition is 23.1%.

For `COc1ccc(C(=O)/C=C/c2ccc(OC)c(CN3CCOCC3)c2)cc1`, the inhibition was 66% (active).

Take `O=C(/C=C/c1ccccc1)/C=C/c1ccccc1`: the inhibition is 54.5% (active).

Regarding `Clc1ccc(C2=NNC(=NCc3ccc4c(c3)OCO4)SC2)cc1`, the inhibition was 33.4%.

As for `CCCN(Cc1nc(-c2ccc(Cl)cc2)no1)CC1CCCO1` (centres undefined), the inhibition is 54.2% (active).

With `Cc1ccc(C(=O)NCCCNc2ccc(C(F)(F)F)cc2[N+](=O)[O-])cc1`, the inhibition is 46.6%.

Take `CCCCSc1nnc(CCNC(=O)OC(C)(C)C)o1`: the inhibition was 47.8%.

Take `O=C(/C=N/O)Nc1cccnc1`: the inhibition was 41.3%.

As for `CCN1/C(=C/c2ccc3cc(C)ccc3[n+]2CC)Sc2ccccc21`, the inhibition was 100% (active).

On to `O=C(CCN1C(=O)c2ccccc2C1=O)N1CCN(C2c3ccccc3-c3ccccc32)CC1`, for which the inhibition is 18.1%.

As to `COc1cc2c(cc1NC(=S)Nc1ccccc1C)oc1ccccc12`, the inhibition was 45.5%.

`COc1ccc(Nc2ccnc(Nc3ccc(OC)cc3)n2)cc1`: the inhibition is 64.2% (active).

For the molecule `CCCCC(=O)Nc1ccc(C(=O)NNC(=S)NC(=O)c2ccco2)cc1`, the inhibition is 30.9%.

As for `NS(=O)(=O)c1ccc(NC(=O)COC(=O)c2cn(-c3ccccc3)nc2-c2ccc(F)cc2)cc1`, the inhibition was 33.1%.

For the molecule `CCOc1ccc(C(=O)C(CN2CCOCC2)c2ccccc2)cc1` (centres undefined), the inhibition was 52.9% (active).

As for `COc1ccc(OCC#CCNC(C)(C)C)cc1`, the inhibition is 30.3%.

Take `O=C(CSc1nc(-c2ccccc2)cs1)Nc1cccc([N+](=O)[O-])c1`: the inhibition was 75.8% (active).

For `CCCCC(CC(O)COCCC)c1n[nH]c(=S)n1-c1ccccc1` (centres undefined), the inhibition was 42%.

For `O=C(Nc1nc(-c2ccco2)c(-c2ccco2)s1)C1CCC1`, the inhibition was 45.5%.

Consider `Cc1c(Cl)sn(-c2ccc(Cl)cc2)c1=O`, for which the inhibition is 84.5% (active).

As to `O=C(COc1cccc2ccccc12)N1CCN(c2ccccc2)CC1`, the inhibition was 52% (active).

As for `COc1ccc(C(=O)Cn2c(C(=O)/C=C/c3ccccc3)nc3ccccc32)cc1`, the inhibition was 39%.

With `O=C(/C=C/Sc1ccccc1)c1ccc(Cl)cc1`, the inhibition is 44.6%.

As to `Cc1ccccc1Cn1c(=N)n(CC(=O)c2ccc([N+](=O)[O-])cc2)c2ccccc21`, the inhibition is 53.6% (active).

Take `Cc1cc(C)c(S(=O)(=O)Nc2cc(SCC(=O)O)c(O)c3ccccc23)cc1C`: the inhibition was 17.9%.

For the molecule `Cc1sc(N)nc1-c1ccc(Oc2ccccc2)cc1`, the inhibition was 76.5% (active).

As to `CCN1/C(=C/c2ccc3ccc(C)cc3[n+]2CC)Sc2ccccc21`, the inhibition was 84.9% (active).

For the molecule `COc1ccc(/C=C/C(=O)Nc2ccc3c(c2)CCC3)cc1OC`, the inhibition was 86.2% (active).

Regarding `CC(C)(C)OC(=O)NCCCCCc1nnc(SCc2ccccc2)o1`, the inhibition was 71.4% (active).

Consider `O=C(c1nnsc1S(=O)c1ccc(Cl)cc1)N1CCOCC1` (centres undefined), for which the inhibition is 71.7% (active).

Consider `Cc1cccc(OCCCSc2nc3ccc(C)cc3[nH]2)c1`, for which the inhibition is 83.2% (active).

For `CCOC(=O)CCCNC(=O)COC(=O)c1ccc(O)cc1`, the inhibition was 35.5%.

`O=P(CCCCCCCCCP(=O)(c1ccccc1)c1ccccc1)(c1ccccc1)c1ccccc1`: the inhibition was 47.2%.

Take `O=C1C=CC(=O)N1c1ccc(N2CCCCC2)cc1`: the inhibition was 68.2% (active).

In the case of `Cc1nc2nc3c(cn2n1)C(=O)CCC3`, the inhibition is 23.6%.

With `COC(=O)CCn1nnc(-c2ccc(C(C)C)cc2)n1`, the inhibition is 41.2%.

In the case of `CCOC(=O)C1=C(O)c2ccccc2C(=O)/C1=C\c1ccc(C)cc1`, the inhibition is 24.1%.

`C/C(=N\NC(=O)Cc1csc(N2CCOCC2)n1)c1ccccc1`: the inhibition is 29.2%.

`Cn1c2ccccc2c(=O)c2c(=O)n(C3CCCCCC3)c(C3CCCCC3)nc21`: the inhibition is 53.2% (active).

With `CCCc1cc(C(=O)O)c2ccccc2n1`, the inhibition is 39.6%.

Turning to `O=C(Nc1cc(Cl)ccc1-n1cncn1)c1ccc([N+](=O)[O-])s1`, the inhibition is 92% (active).

As for `Cc1sc2ncnc(N/N=C/c3ccccc3O)c2c1C`, the inhibition was 58.4% (active).

Take `Cc1cc(Cl)c(OCCCN2CCCCC2)c(Br)c1`: the inhibition is 24.1%.

Consider `CCN(C(=O)c1ccco1)c1nnc(-c2ccc(OC)cc2)s1`, for which the inhibition was 51% (active).

With `CCN(CC)S(=O)(=O)c1ccc2[nH]c(=O)cc(C(=O)Nc3ccc(C)c(S(=O)(=O)N(CC)CC)c3)c2c1`, the inhibition is 25.1%.

Turning to `CSc1cc(N2CCOCC2)nc(-c2ccccc2Cl)n1`, the inhibition was 74.1% (active).

Turning to `COc1cccc(-c2nn(C)c3sc(C(=O)N4CCOCC4)cc23)c1`, the inhibition was 51.4% (active).

`C=CCn1c(=O)c2ccc(C(=O)NCc3ccccc3)cc2n(Cc2ccccc2Cl)c1=O`: the inhibition is 36.4%.

In the case of `CN(C)Cc1ccccc1Sc1ccccc1Br`, the inhibition is 49%.

`CNC(=O)c1nnsc1S(=O)c1ccc(Cl)cc1` (centres undefined): the inhibition was 78.5% (active).

Take `O=C(CN1CCOCC1)Nc1ccccc1Sc1ccc(Cl)cc1`: the inhibition was 28.6%.

Turning to `N#CCc1c(C#N)c(N)nc(N2CCN(Cc3ccc4c(c3)OCO4)CC2)c1C#N`, the inhibition is 37.5%.

`CCCCCCOc1ccc(/C(C)=N/NC2=NCCN2)cc1`: the inhibition was 80.3% (active).

As to `CCOC(=O)c1c(C)n(C)c2cc(-c3ccc(C)cc3)c(O)cc12`, the inhibition was 41.5%.

Consider `O=C(/C=C/c1c[nH]c2ccccc12)c1ccccc1`, for which the inhibition was 86.5% (active).

Regarding `CC(NCCC(c1ccccc1)c1ccccc1)c1ccccc1` (centres undefined), the inhibition was 50.4% (active).

As for `CC(C)C(C)NC(=O)COc1ccc(S(=O)(=O)N2CCOCC2)cc1[N+](=O)[O-]` (centres undefined), the inhibition was 12.2%.

For the molecule `Cc1c(-c2nc(N)nc(Nc3ccccc3)n2)oc2ccccc12`, the inhibition was 45.6%.

Consider `CC1CN(S(=O)(=O)c2ccc(C(=O)Nc3nc(-c4cc5ccccc5o4)cs3)cc2)CC(C)O1` (centres undefined), for which the inhibition was 32.9%.

For the molecule `CCOc1cc(/C=N/NC(=O)c2nn(C)cc2Br)ccc1OCc1ccccc1Cl`, the inhibition was 26.2%.

As for `CS(=O)(=O)N1N=C(c2ccco2)CC1c1ccc(Cl)cc1` (centres undefined), the inhibition was 27.9%.

For `CC1=C(C(=O)Nc2ccc(Cl)cc2)C(c2ccncc2)C(C#N)=C(SCC(N)=O)N1` (centres undefined), the inhibition was 30.2%.

As to `C=C(C)C1Cc2c(C)nn(-c3ccccn3)c2C1` (centres undefined), the inhibition is 36.1%.

With `CC1CCCN(CCOCCSc2ccccc2)C1` (centres undefined), the inhibition was 53% (active).

Consider `O=C(Cc1cccs1)Nc1nc(-c2ccc(F)cc2F)cs1`, for which the inhibition was 74.7% (active).

Consider `Oc1c(Br)cc(Br)cc1C=Nc1ccc2c(c1)OCO2`, for which the inhibition is 64.6% (active).

For the molecule `O=S(=O)(N1CCCCC1)N1CCN(c2ccc(F)cc2)CC1`, the inhibition was 45.9%.

As to `O=C(Nc1cccc(F)c1)c1ccc(CSc2ccccc2)o1`, the inhibition was 37.5%.

For the molecule `CC1CCCC(C)N1C(=O)CN1CCN(c2nc(-c3ccc(F)cc3)cs2)CC1` (centres undefined), the inhibition is 44.5%.

For `O=C(Nc1ccc(F)cc1)c1cccnc1N1CCCCC1`, the inhibition is 43.2%.

What is called inhibition is the relative decrease from the control value, in per cent.
